Drawing on ChEMBL document CHEMBL1201862, “PubChem BioAssay data set” (2004), this text covers Potency for 100 compounds.

The campaign covered roughly 400,000 compounds. About 2,100 (0.53%) were called active. Not shown: some 14% with an inconclusive outcome. The rule behind the calls is not given here. Many of the other results were omitted from the sample, so actives are more common in it than they were.

The test deals with Ataxin-2 (Homo sapiens) (UniProt Q99700). The experiment in a line: qHTS for Inhibitors of ATXN expression. In kind it is functional.
Sequence of Ataxin-2 (Homo sapiens) (Q99700 whole entry): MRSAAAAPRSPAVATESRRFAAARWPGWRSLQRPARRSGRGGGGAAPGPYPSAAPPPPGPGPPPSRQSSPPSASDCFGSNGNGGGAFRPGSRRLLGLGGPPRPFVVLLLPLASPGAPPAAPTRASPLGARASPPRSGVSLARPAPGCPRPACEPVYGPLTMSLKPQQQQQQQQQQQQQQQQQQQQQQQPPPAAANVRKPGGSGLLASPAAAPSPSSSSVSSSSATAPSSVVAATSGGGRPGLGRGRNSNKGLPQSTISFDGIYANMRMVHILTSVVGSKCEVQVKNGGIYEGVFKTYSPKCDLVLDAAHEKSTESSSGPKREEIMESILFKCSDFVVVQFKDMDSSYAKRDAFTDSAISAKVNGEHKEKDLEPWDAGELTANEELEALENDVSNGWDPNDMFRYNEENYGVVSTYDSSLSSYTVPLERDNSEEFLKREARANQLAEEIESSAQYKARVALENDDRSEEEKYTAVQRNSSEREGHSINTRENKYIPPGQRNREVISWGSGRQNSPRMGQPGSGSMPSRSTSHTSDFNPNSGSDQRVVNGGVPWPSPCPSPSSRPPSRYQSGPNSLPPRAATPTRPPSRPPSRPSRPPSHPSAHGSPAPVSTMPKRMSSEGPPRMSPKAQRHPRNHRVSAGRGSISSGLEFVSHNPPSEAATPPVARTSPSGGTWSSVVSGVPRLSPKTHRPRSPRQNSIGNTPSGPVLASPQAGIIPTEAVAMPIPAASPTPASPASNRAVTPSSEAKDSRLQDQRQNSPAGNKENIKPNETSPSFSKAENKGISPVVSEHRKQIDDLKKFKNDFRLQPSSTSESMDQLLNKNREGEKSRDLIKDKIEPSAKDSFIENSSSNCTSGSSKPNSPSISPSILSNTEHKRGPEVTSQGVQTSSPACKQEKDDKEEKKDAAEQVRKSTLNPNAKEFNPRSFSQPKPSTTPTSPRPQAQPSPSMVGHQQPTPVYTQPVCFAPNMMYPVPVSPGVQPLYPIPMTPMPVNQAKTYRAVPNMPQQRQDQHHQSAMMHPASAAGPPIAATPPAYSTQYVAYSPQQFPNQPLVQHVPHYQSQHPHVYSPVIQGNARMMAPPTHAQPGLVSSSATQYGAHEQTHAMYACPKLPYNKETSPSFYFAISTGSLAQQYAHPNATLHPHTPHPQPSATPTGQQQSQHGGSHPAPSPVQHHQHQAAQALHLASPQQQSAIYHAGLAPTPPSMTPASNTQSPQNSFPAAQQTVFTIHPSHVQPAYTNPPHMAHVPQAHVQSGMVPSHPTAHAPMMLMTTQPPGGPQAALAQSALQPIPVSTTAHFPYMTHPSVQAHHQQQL
Consider `COc1cccc(CNc2nc(NCc3cccs3)nc3ccsc23)c1`, for which the Potency was 39.8 µM (active).

Regarding `CCCCCc1c(-c2ccc(OC)cc2)ncn1CCc1ccccc1OC`, the Potency is 31.6 µM (active).

For `c1cc(-c2sc(-c3ccncc3)c(-c3ccncc3)c2-c2ccncc2)ccn1`, the Potency result was “inactive”.

On to `Cc1ccc2nc(N3C(=O)C(O)=C(C(=O)c4ccc(C)o4)C3c3cccc(O)c3)sc2c1` (stereo not given), for which the Potency result was “inactive”.

For the compound `CCOC(=O)c1sc2nc(-c3cccnc3)ccc2c1N`, the Potency entry is “inactive”.

Turning to `O=C(Nc1ccccc1)Nc1sccc1-c1nc2ccccc2s1`, the Potency entry was “inactive”.

As to `O=[N+]([O-])c1cc(-c2ncccn2)c([N+](=O)[O-])s1`, the Potency was 25.1 µM (active).

`COc1cc2ccc(=O)oc2c(O[C@@H]2O[C@H](CO)[C@@H](O)[C@H](O)[C@H]2O)c1O`: the Potency entry was “inactive”.

For the compound `COc1cccc(CNC(=O)c2ccc(C)c(NC3=NC4CS(=O)(=O)CC4S3)c2)c1` (stereo not given), the Potency result was “inactive”.

In the case of `O=C(CN1C(=O)NC(Cc2c[nH]c3ccccc23)C1=O)Nc1ccc(F)c(F)c1F` (stereo not given), the Potency entry is “inactive”.

As to `Cc1noc2ncnc(N3CCCC(C(=O)Nc4cccc(C(F)(F)F)c4)C3)c12` (stereo not given), the Potency is 31.6 µM (active).

With `Cc1oc2c(c1C(=O)c1ccccc1)C(=O)C(=O)c1ccccc1-2`, the Potency is 3.98 µM (active).

`Cc1nnsc1C(=O)NNC(=O)Nc1ccccc1`: the Potency result was “inactive”.

For `CCCCCCNC(=O)O[C@H]1CN(C(=O)OC(C)C)N(C(=O)OC(C)C)[C@@H]2CN(S(=O)(=O)c3ccc(C)cc3)C[C@]12O`, the Potency is 22.4 µM (active).

`Cc1c(Cc2ccccc2)c(=O)oc2cc(O)cc(O)c12`: the Potency entry is “inactive”.

In the case of `CCCOc1ccccc1NC(=O)/C=C/C(N)=O`, the Potency is 35.5 µM (active).

With `Cc1ccc(S(=O)(=O)N2CC3(O)CN(C(=O)OC(C)C)N(C(=O)OC(C)C)CC3(OC(=O)NCc3ccccc3)C2)cc1` (stereo not given), the Potency was 22.4 µM (active).

As for `O=S(=O)(Nc1cccc(-c2nc3cccnc3s2)c1)c1ccc2c(c1)OCCO2`, the Potency entry was “inactive”.

Turning to `Cc1nn(-c2ccccc2)c(Cl)c1C(=O)NNC(=O)c1ccncc1`, the Potency result was “inactive”.

In the case of `CCCC(=O)NC1=C(Cl)C(=O)c2ccccc2C1=O`, the Potency entry is “inactive”.

Regarding `O=C(c1ccc(F)cc1)C1CCN(S(=O)(=O)c2ccccc2)CC1`, the Potency result was “inactive”.

Take `COCCn1c(SCC(=O)Nc2ccc(NC(C)=O)cc2)nc2ccccc2c1=O`: the Potency result is “inactive”.

Turning to `Nc1nc2ccccc2cc1S(=O)(=O)c1ccccc1`, the Potency entry is “inactive”.

For the compound `O=S(=O)(c1ccc(SCCOc2ccccc2)nc1)N1CCCC1`, the Potency entry is “inactive”.

With `CCCCNc1c(-c2ccc(-c3ccc(C(C)=O)cc3)c(OC)c2)nc2cnccn12`, the Potency entry is “inactive”.

With `Cc1ccc(Cn2c(C(=O)O)c(CNCCc3ccco3)c3ccc(C)cc32)cc1`, the Potency was 39.8 µM (active).

In the case of `CC1(C)C/C(=N\O)C(C(O)c2cccc([N+](=O)[O-])c2)C(C)(C)N1` (stereo not given), the Potency result is “inactive”.

As to `Cc1ccc2nc(Cl)c(CNCc3ccccc3)cc2c1`, the Potency entry is “inactive”.

With `COc1ccc(Cl)cc1CC1(C)C(=O)Nc2ccc(S(=O)(=O)NC3CCCCC3)cc21` (stereo not given), the Potency is 35.5 µM (active).

Regarding `C=C1c2ccccc2N=C(S)N1Cc1ccc2c(c1)OCO2`, the Potency result was “inactive”.

Take `C=CCNc1nc2ccccc2nc1NS(=O)(=O)c1ccc(F)cc1`: the Potency result is “inactive”.

Take `CC1CCCCC1NC(=O)CN1C(=O)c2cccc(N)c2C1=O` (stereo not given): the Potency entry is “inactive”.

As for `COC(CN(C)C(=O)c1cn(C)c2ccc(S(=O)(=O)N(C)C3CCCCC3)cc2c1=O)OC`, the Potency entry was “inactive”.

In the case of `COc1ccc(N2C3=C(C(=O)CC(C)(C)C3)C(c3cnn(C)c3)C3=C2CC(C)(C)CC3=O)cc1`, the Potency entry was “inactive”.

Take `COc1ccc(C(=O)c2oc3ccc(OC)cc3c2NC(C)=O)cc1`: the Potency entry was “inactive”.

As for `COc1ccc(-c2c(C)c3ccc(O)c(CN4CCOCC4)c3oc2=O)cc1`, the Potency entry is “inactive”.

With `Cn1c(C(=O)NCc2ccccn2)cc2c(=O)n3ccccc3nc21`, the Potency entry was “inactive”.

Consider `Cc1ccc(S(=O)(=O)N2CCOCC2)cc1C(=O)N1C(=O)c2cccc(N)c2C1=O`, for which the Potency entry is “inactive”.

Take `O=C1C=CC(=O)N1c1ccc(OC(F)F)cc1`: the Potency is 39.8 µM (active).

For the compound `CCOC(=O)c1cc2c(=O)n3ccccc3nc2n(C(C)C)/c1=N/C(=O)c1ccco1`, the Potency result is “inactive”.

With `Cc1c(N=C2N=C(NC(=O)Nc3ccc(Cl)cc3)c3ccccc32)c(=O)n(-c2ccccc2)n1C`, the Potency result was “inactive”.

Take `O=C(c1ccc([N+](=O)[O-])cc1)N1CCC(n2nnc3cc(F)ccc32)CC1`: the Potency entry was “inactive”.

For `Cc1nc2ccccc2c(=O)n1/N=C/c1ccc(O)c(O)c1O`, the Potency result is “inactive”.

`CCCn1c(=N)c(C(=O)NCc2ccco2)cc2c(=O)n3cc(C)ccc3nc21`: the Potency entry is “inactive”.

In the case of `O=C1CCCC(O)=C1C1C2=C(CCCC2=O)OC2=C1C(=O)CCC2`, the Potency entry is “inactive”.

For the compound `Cc1ccc(-n2c(=O)c(C#N)cc3c(=O)n4ccccc4nc32)cc1C`, the Potency entry is “inactive”.

In the case of `Cc1cccc(N2CCN(S(=O)(=O)c3cccs3)CC2)c1C`, the Potency result is “inactive”.

In the case of `CCCO/C(O)=C1\C(C)=NC2=C(C(=O)CC(C)(C)C2)C1c1cccnc1` (stereo not given), the Potency result is “inactive”.

Take `C=CCN(CC=C)CCOc1cccc(Oc2ccccc2)c1`: the Potency result was “inactive”.

As for `COc1ccc(/C=c2\s/c(=C/C(=O)c3ccc(C)cc3)[nH]c2=O)c(OC)c1`, the Potency entry is “inactive”.

Consider `O=C(Oc1cccc(C(=S)N2CCCCC2)c1)c1ccccc1`, for which the Potency entry is “inactive”.

In the case of `Cc1ccc(S(=O)(=O)N2C[C@@H](C)[C@]3(C2)[C@H](O)[C@H](OC(=O)Nc2cccs2)C[C@H]2C(=O)N(c4ccccc4)C(=O)[C@H]23)cc1`, the Potency was 35.5 µM (active).

For `C[C@]12CCCC[C@@H]1CC[C@@H]1[C@@H]2CC[C@@]2(C)[C@H]1CC[C@@]2(O)CNCCO`, the Potency entry was “inactive”.

In the case of `Fc1cccc(Cc2c(-c3ccco3)nc3ccc(Cl)cn23)c1`, the Potency was 39.8 µM (active).

`O=C(Cc1cccs1)N1CCN=C1SCc1ccccc1Cl`: the Potency result was “inactive”.

With `Cc1cccn2c(=O)c3cc(C#N)/c(=N\C(=O)c4ccncc4)n(CCCOC(C)C)c3nc12`, the Potency entry is “inactive”.

For `COc1ccc(C(=O)CC(SCC(NC(C)=O)C(=O)O)c2ccc(Cl)cc2)cc1OC` (stereo not given), the Potency is 31.6 µM (active).

Take `CC(=O)Nc1ccc2cc3ccc(NC(C)=O)cc3nc2c1`: the Potency result was “inactive”.

`N=c1c(C(=O)NCC2CCCO2)cc2c(=O)n3ccccc3nc2n1C1CCCCC1` (stereo not given): the Potency entry is “inactive”.

For `CCCCOc1ccc(N(CC(=O)NCc2ccco2)C(=O)CCC(=O)Nc2nccs2)cc1`, the Potency entry is “inactive”.

On to `CCc1cc(=O)oc2c(CNCc3ccccc3F)c(O)c(Cl)cc12`, for which the Potency result was “inactive”.

For `CC(C)(C)[C@H](N)C(=O)N[C@H]1CCC2C3CC=C4C[C@@H](O)CC[C@]4(C)C3CC[C@@]21C` (stereo not given in full), the Potency is 37.7 µM (active).

As for `COc1ccc(-n2c3nc4ccccc4nc3c3c(=N)oc(C)nc32)cc1`, the Potency result is “inactive”.

As for `Nc1cccc(Oc2c(F)c(F)c(Oc3cccc(N)c3)c(F)c2F)c1`, the Potency entry is “inactive”.

Regarding `CN(C)CC(CCC(CN(C)C)C(O)(c1ccccc1)c1ccccc1)C(O)(c1ccccc1)c1ccccc1` (stereo not given), the Potency was 28.2 µM (active).

For the compound `CC(=O)c1cccc(S(=O)(=O)N2CCC(C(=O)Nc3cccc(C(=O)NC4CC4)c3)CC2)c1`, the Potency entry was “inactive”.

On to `C/C(=N\Nc1ncc(Cl)cc1Cl)c1ccccn1`, for which the Potency result is “inactive”.

Take `COCCNc1nc2c(-c3cccc(C(F)(F)F)c3)nnn2c2ccccc12`: the Potency entry was “inactive”.

As to `O=c1oc2ccccc2n1CCn1c2ccccc2c2nc3ccccc3nc21`, the Potency was 44.7 µM (active).

`C[C@H](c1ccccc1)N1C[C@@H](COCc2ccccc2)Oc2cc(N3CC[C@H](N(C)C)C3)ccc2S1(=O)=O`: the Potency was 39.8 µM (active).

Consider `Cc1cccc(CC(=O)NC2CCN(C)CC2)c1`, for which the Potency entry is “inactive”.

In the case of `COc1ccc(/C=N/OCC(=O)N=Nc2c(O)[nH]c3ccc(Br)cc23)cc1`, the Potency entry is “inactive”.

Consider `CCOc1ccc(N2CC(c3nc4ccccc4n3CCCOc3ccccc3)CC2=O)cc1` (stereo not given), for which the Potency was 22.4 µM (active).

For the compound `O=C1/C(=C/c2ccco2)SC(=S)N1CCC(=O)N1CCCCC1CCO` (stereo not given), the Potency is 17.8 µM (active).

With `COCCCn1/c(=N/C(=O)c2ccncc2)c(C#N)cc2c(=O)n3cccc(C)c3nc21`, the Potency entry is “inactive”.

On to `COc1ccc(-n2nc(C(=O)NCC(=O)Nc3ccc(F)cc3)c3ccccc3c2=O)cc1`, for which the Potency result was “inactive”.

For `O=C(/C=C\Nc1ccccc1Br)c1ccc2c(c1)OCO2`, the Potency entry was “inactive”.

With `O=C(c1cc2c(=O)n3ccccc3nc2s1)N1CCN(Cc2ccc3c(c2)OCO3)CC1`, the Potency result was “inactive”.

Turning to `Fc1ccc2[nH]c3c(N4CCN(Cc5ccc6c(c5)OCO6)CC4)ncnc3c2c1`, the Potency is 39.8 µM (active).

With `CCCCc1c(-c2ccc(Cl)cc2)ncn1CCc1ccccc1OC`, the Potency is 39.8 µM (active).

`COC(=O)C1CCN(C(=O)COC(=O)c2oc3ccc(OC)cc3c2C)CC1`: the Potency result is “inactive”.

In the case of `Cc1cc(C)c(S(=O)(=O)NCc2ccc3c(c2)OCO3)c(C)c1`, the Potency entry is “inactive”.

Take `O=C1C(Nc2ccccc2)=C/C(=N/S(=O)(=O)c2cccs2)c2ccccc21`: the Potency was 8.91 µM (active).

Turning to `C[C@@H]1CN([C@@H](C)CO)S(=O)(=O)c2ccc(C#Cc3cccc(F)c3)cc2O[C@H]1CN(C)S(=O)(=O)c1cn(C)cn1`, the Potency is 39.8 µM (active).

Take `COCC/N=C1/Sc2nc3ccc(C)cc3cc2CN1Cc1cccs1`: the Potency entry is “inactive”.

`CC(=O)c1ccccc1NCC(=O)Nc1ccc(C)cc1`: the Potency entry is “inactive”.

Regarding `CN(CCC#N)C(=O)COC(=O)c1ccccc1C(=O)c1ccc(Cl)c([N+](=O)[O-])c1`, the Potency was 29.9 µM (active).

For `C[C@H](NC(=O)c1[nH]cnc1C(=O)Nc1ccc(CNC(=O)OC(C)(C)C)cc1)C(=O)OCc1ccccc1`, the Potency was 39.8 µM (active).

With `COC(=O)c1ccccc1-c1c2ccc(=N)cc-2oc2cc(N)ccc12`, the Potency entry is “inactive”.

Consider `CCCCNC(=O)C1(NC(=O)Nc2ccccc2)CCCCC1`, for which the Potency entry was “inactive”.

As for `CCN1CCN(c2ccc(S(=O)(=O)N3CCCCC3)cc2NC(=O)c2ccc([N+](=O)[O-])o2)CC1`, the Potency is 28.2 µM (active).

Take `CC[n+]1c(/C=C/c2ccc(N(C)C)cc2)ccc2ccccc21`: the Potency is 10 µM (active).

Turning to `COCCCN=C(S)N1CCN(c2nc(-c3cccc(OC)c3)cs2)CC1`, the Potency entry was “inactive”.

Consider `NS(=O)(=O)c1cccc(NC(=O)CSc2n[nH]c(-c3cccs3)n2)c1`, for which the Potency entry is “inactive”.

`COc1ccc(CN2CCCC(N3CCN(c4cccc(Cl)c4)CC3)C2)cc1OC` (stereo not given): the Potency result was “inactive”.

Take `COc1ccccc1[C@H]1C(c2cccc(C)c2)=NN(c2ccccc2)[C@@H]1CO`: the Potency entry is “inactive”.

For the compound `COc1ccccc1NC(=O)CCC(=O)OC(C)C(=O)c1ccccc1` (stereo not given), the Potency entry is “inactive”.

As to `CN(C)Cc1csc(NC(=O)Nc2ccccc2Oc2ccccc2)n1`, the Potency was 25.1 µM (active).

With `CCCc1ccc(S(=O)(=O)N2CCC(c3nnc(-c4cccc(C)c4)o3)CC2)cc1`, the Potency is 8.91 µM (active).

In the case of `Cc1c(C)c2ccc(O[C@@H]3O[C@H](CO)[C@@H](O)[C@H](O)[C@H]3O)c(C)c2oc1=O`, the Potency entry was “inactive”.
